# Data from US20200407704, “FUSION PROTEINS AND METHODS FOR SITE-DIRECTED GENOME EDITING” (The Regents of the University of California, published 2020).
# T1: hADAR2d (ADAR2 deaminase domain, hADAR2-D WT) (Homo sapiens)
# T1 chain: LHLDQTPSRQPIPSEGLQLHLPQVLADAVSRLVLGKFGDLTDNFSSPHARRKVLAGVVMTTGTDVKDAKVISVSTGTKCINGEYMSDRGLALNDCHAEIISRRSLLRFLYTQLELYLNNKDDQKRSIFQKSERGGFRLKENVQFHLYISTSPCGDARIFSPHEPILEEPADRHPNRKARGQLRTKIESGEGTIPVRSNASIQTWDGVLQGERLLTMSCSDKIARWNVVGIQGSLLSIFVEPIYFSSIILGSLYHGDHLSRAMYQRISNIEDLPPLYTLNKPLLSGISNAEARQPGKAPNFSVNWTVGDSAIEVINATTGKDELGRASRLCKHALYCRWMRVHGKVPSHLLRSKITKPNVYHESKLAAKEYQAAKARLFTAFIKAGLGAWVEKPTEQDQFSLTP
# B1: partially deoxy duplex (substrate c) (mixed)
# RNA 1: GCUCGCGAUGCUAGAGGGCUCUGC
# RNA 2: GCAGAGCCCCCCAGCAUCGCGAGC
# modifications: 2'-deoxy at top UAGA
# B2: partially deoxy duplex (substrate b) (mixed)
# RNA 1: GCUCGCGAUGCUAGAGGGCUCUGC
# RNA 2: GCAGAGCCCCCCAGCAUCGCGAGC
# modifications: 2'-deoxy at top UAGA and at bottom C opposite edited A
# Assays:
# [1] = target: T1, hADAR2d (ADAR2 deaminase domain, …); assay: rate stated as similar to substrate b; conditions: tags: Ni-NTA purified (His10, TEV site); label: internal 32P
# Protocol: This reconstituted solution was heated to 65° C. for 5 minutes. After the solution was slowly cooled to room temperature, 1.5 μL of RNasin ([…]), 5 μL of 4 mM ATP, and 1 μL of T4 DNA ligase (400 U/μL) were added to the solution so that the final reaction volume was 20 μL . The reaction was incubated at 30° C. for 2 hours, then 2 μL of 40 μM trap DNA were added to the splint ligation reaction. The splint ligation products were purified as described above. Purified ³²P labeled top strand was hybridized with the corresponding bottom strand 24-nt oligonucleotide as described above. Deamination reactions were carried out as previously described (21) with the following modifications. For the partially 2′-deoxy-modified substrates, the final reaction volume was 10 μL. The final enzyme concentration was 300 nM. The final RNA concentration was 10 nM. The final reaction solution contained 16 mM Tris-HCl, pH 7.4, 3.3% glycerol, 1.6 mM EDTA, 0.003% NP-40, 60 mM KCl, 7.1 mM NaCl, 0.5 mM DTT, 160 units/mL RNasin, and 1 μg/mL yeast tRNA. Reactions were quenched by adding 190 μL 95° C. nuclease-free water followed by incubation at 95° C. for 5 minutes. […] The TLC was visualized by exposure to storage phosphor imaging plates (Molecular Dynamics) on a Typhoon phosphorimager (Molecular Dynamics) and quantified by volume integration using ImageQuant software (Molecular Dynamics). […]
# [2] = target: T1, hADAR2d (ADAR2 deaminase domain, …); assay: deamination rate, 300 nM enzyme; conditions: tags: Ni-NTA purified (His10, TEV site); label: internal 32P
# Protocol: For the partially 2′-deoxy-modified substrates, the final reaction volume was 10 μL. The final enzyme concentration was 300 nM. The final RNA concentration was 10 nM. The final reaction solution contained 16 mM Tris-HCl, pH 7.4, 3.3% glycerol, 1.6 mM EDTA, 0.003% NP-40, 60 mM KCl, 7.1 mM NaCl, 0.5 mM DTT, 160 units/mL RNasin, and 1 μg/mL yeast tRNA. Reactions were quenched by adding 190 μL 95° C. nuclease-free water followed by incubation at 95° C. for 5 minutes. Deaminated products were purified by phenol-chloroform extraction and ethanol precipitation. The product-containing solution was lyophilized to dryness and suspended in 50 μL of 1×TE solution, followed by digestion with nuclease P1. The resulting 5′-mononucleotides were resolved by thin-layer chromatography (TLC, Macherey-Nagel) (22). The TLC was visualized by exposure to storage phosphor imaging plates (Molecular Dynamics) on a Typhoon phosphorimager (Molecular Dynamics) and quantified by volume integration using ImageQuant software (Molecular Dynamics). […] Statistical significance between groups was determined by t tests using QuickCalcs (GraphPad Software). hADAR2 wt deamination was carried out twice, deamination with other proteins was carried out in triplicate.
Binder,binding signal [1],relative deamination rate [2]
B1,~15 fold slower than N1,
B2,,~15 fold slower than N1
